Reference: PubChem BioAssay (Tox21)
Inconclusive results are not listed. Values without a mark were called inactive. Activity calls are given as the source filed them. Calls follow the shape of the full dose curve.

What follows are compounds tested against Thyrotropin receptor (Homo sapiens) (UniProt P16473) (assay: qHTS assay to identify small molecule antagonists of the thyroid stimulating hormone receptor (TSHR) signaling pathway (AID 1259385; also: nearly all actives have a fitted effect of over 20% in size)). Conditions: TSHR-HEK293 cAMP HTRF, TSH-stimulated antagonist mode; series mostly up to 92.4 µM.
Sequence of Thyrotropin receptor (Homo sapiens) (P16473 whole entry, looked up): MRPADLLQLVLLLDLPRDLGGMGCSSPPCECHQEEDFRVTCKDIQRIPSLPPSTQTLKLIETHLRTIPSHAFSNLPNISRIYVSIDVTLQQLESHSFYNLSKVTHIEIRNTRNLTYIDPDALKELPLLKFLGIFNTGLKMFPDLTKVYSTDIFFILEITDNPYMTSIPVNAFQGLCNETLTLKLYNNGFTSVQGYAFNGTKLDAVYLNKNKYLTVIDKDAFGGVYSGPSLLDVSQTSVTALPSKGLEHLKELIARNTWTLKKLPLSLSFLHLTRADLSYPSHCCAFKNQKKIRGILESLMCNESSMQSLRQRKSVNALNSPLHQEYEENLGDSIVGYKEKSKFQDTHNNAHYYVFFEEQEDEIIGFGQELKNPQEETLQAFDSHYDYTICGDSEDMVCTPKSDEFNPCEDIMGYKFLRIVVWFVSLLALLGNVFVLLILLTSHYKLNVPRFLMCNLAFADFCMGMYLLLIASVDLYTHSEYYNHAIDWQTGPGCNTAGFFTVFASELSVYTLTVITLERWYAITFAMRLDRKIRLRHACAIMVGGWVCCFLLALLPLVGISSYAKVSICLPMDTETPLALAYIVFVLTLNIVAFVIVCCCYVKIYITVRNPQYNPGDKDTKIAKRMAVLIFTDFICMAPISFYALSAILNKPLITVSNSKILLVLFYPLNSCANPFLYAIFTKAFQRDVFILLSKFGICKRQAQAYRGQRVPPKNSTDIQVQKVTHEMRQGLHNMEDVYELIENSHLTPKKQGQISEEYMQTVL
Excerpt: U.S. Tox21 Program National Center for Advancing Translational Sciences [NCATS] NIH Chemical Genomics Center [NCGC] U.S. Environmental Protection Agency [EPA] National Institutes of Environmental Health Sciences [NIEHS] National Toxicology Program [NTP] U.S. Food and Drug Administration [FDA] Tox21 Assay Overview: TSHR is the receptor for thyrotropin (thyroid stimulating hormone or TSH), a member of the glycoprotein hormone family. TSH is released by the anterior pituitary gland and is the main regulator of thyroid gland growth and development. Upon binding circulating thyrotropin, a G-protein signal cascade activates adenylyl cyclase and […] cAMP concentration is increased. cAMP is a key second messenger involved extensively in cellular signal transduction pathways associated with the majority of G-protein coupled receptors (GPCRs). The activation of these GPCRs by neurotransmitters, lipids, nucleotides, peptides and hormones results in the activation or the inhibition of plasma membrane-bound adenylate cyclase through heterotrimeric G-proteins. A cell-based TSHR assay can be used to screen chemical compounds that modulate TSHR either in agonist or antagonist mode.
Tox21 Assay Protocol Summary: TSHR-Hek293 cells were dispensed at 800 cells/4uL/well in 1536-well white plates using a Multidrop dispenser. After the assay plates were incubated at a 37C/5% CO2 incubator for 18 hrs, 23 nL of compounds dissolved in DMSO, positive controls or DMSO only was transferred to the assay plate by a pin tool, followed by 1 ul medium containing Ro20-1724. For the antagonist mode screening, 1 uL of TSH was added on the top of the cell/compound mixtures to achieve a final agonist concentration of 1.5 ng/mL. After 30 min of incubation at room temperature, 2.5 ul/well of cAMP-d2 and 2.5 ul/well of anti-cAMP-cryptate were added respectively into the assay plates using a Flying Reagent Dispenser. The plates were incubated at room temperature for 1 hr. The fluorescence intensity in the plates was measured using an Envision plate reader. Each test compound was measured at 15 concentrations and in triplicates.
% is scaled to controls: 0 for no effect and ±100 for the full control effect.

| Structure (SMILES) | outcome | activity change, negative = inhibition |
| --- | --- | --- |
| CCOC(=O)OC(C)OC1=C(C(=O)Nc2ccccn2)N(C)S(=O)(=O)c2ccccc21 (stereo not given) | inactive |  |
| CC1(C)OC[C@@H](COC(=O)CCc2ccc(OC[C@@H](O)CNCCNC(=O)N3CCOCC3)cc2)O1 | inactive |  |
| CN(C)C(=O)Oc1cccc([N+](C)(C)C)c1 | inactive |  |
| [Ca+2] | inactive |  |
| COC(=O)Nc1ccc(Cl)c(Cl)c1 | inactive |  |
| CNCCO | inactive |  |
| CC1=NN(c2cc(S(=O)(=O)O)ccc2Cl)C(=O)C1N=Nc1ccccc1 (stereo not given) | inactive |  |
| CN(C)CCCN(C)CCCN(C)C | inactive |  |
| Cc1ncc(COP(=O)(O)O)c(C=O)c1O | inactive |  |
| CCN[C@H]1C[C@H](C)S(=O)(=O)c2sc(S(N)(=O)=O)cc21 | inactive |  |
| CC1OC1C1CCC2(C)OC2C1 (stereo not given) | inactive |  |
| CCCCCCCCN1CCCC1=O | inactive |  |
| CCC1C(=O)OCC1Cc1cncn1C (stereo not given) | inactive |  |
| C[C@H]1[C@H](NC(=O)/C(=N/OC(C)(C)C(=O)O)c2csc(N)n2)C(=O)N1S(=O)(=O)O (stereo in doubt) | inactive |  |
| CCCC(C)C(=O)OCC (stereo not given) | inactive |  |
| CCCCCCC1CCC(=O)O1 (stereo not given) | inactive |  |
| CC[N+](C)(CC)CCOC(=O)C1c2ccccc2Oc2ccccc21 | inactive |  |
| CCCC[N+](C)(CCCC)CCCC | inactive |  |
| Nc1c2c(nc3c1CCC3)CCCC2 | inactive |  |
| COc1cc(C)nc(-n2nc(C)cc2OC)n1 | inactive |  |

| Structure (SMILES) | outcome | activity change, negative = inhibition |
| --- | --- | --- |
| CCOC(=O)COC(=O)c1ccccc1C(=O)OCC | inactive |  |
| CCCOC(=O)CC | inactive |  |
| CC(C)(C)C(=O)c1ccccc1 | inactive |  |
| NO | inactive |  |
| CN(C)C(=O)Oc1ccc[n+](C)c1 | inactive |  |
| CCN1C=CN(C)C1C (stereo not given) | inactive |  |
| CC(CC=O)CC(C)(C)C (stereo not given) | inactive |  |
| c1ccc(CCc2ccccc2)cc1 | inactive |  |
| CO[C@@]1(NC(=O)C(C(=O)O)c2ccc(O)cc2)C(=O)N2C(C(=O)O)=C(CSc3nnnn3C)CO[C@@H]21 (stereo not given in full) | inactive |  |
| CN1[C@@H]2CC[C@H]1CC(OC(=O)C(O)c1ccccc1)C2 (stereo not given in full) | inactive |  |
| CC(C)CCCO | inactive |  |
| NC(N)=NCCN1CCCCCCC1 |  | -0.745% [at 0.349 µM] |
| COCCOCC(OC)OC | inactive |  |
| O=S(=O)(O)c1cccc2ccccc12 | inactive |  |
| CC(C)[C@H]1CC[C@@H](C)CC1=O | inactive |  |
| CC(C)(C)c1ccc(-c2ccc(C(C)(C)C)cc2)cc1 | inactive |  |
| C[N+](C)(CCOc1ccccc1)Cc1cccs1 | inactive |  |
| Cc1nc(C2CCCCC2)c(-c2ccc(S(N)(=O)=O)c(F)c2)o1 | inactive |  |
| CCOc1ccccc1OCC | inactive |  |
| CC(C)CC(C)(N)C#N (stereo not given) | inactive |  |
